{"source": "the supplement of paper PMC9588786", "note": "± gives the standard deviation of the averaged measurements.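 Note: viability read as CCK-8 absorbance at 450 nm in cells co-exposed to the GPX4 inhibitor RSL3, relative to a 0.01% DMSO vehicle control.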"}
{"test_system": "HT-1080", "test": "relative cell viability with RSL3 co-treatment (fraction of control); higher = stronger protection from RSL3-induced ferroptosis (higher viability)", "conditions": "10 µM"}
{"smiles": "CC(C)(C#N)c1ccc(N2C(=O)OCc3cnc4ccc(-c5cnc6ccccc6c5)cc4c32)cc1", "relative cell viability": "0.45 ± 0.18"}
{"smiles": "CC[C@@H]1C(=O)N(C)c2cnc(Nc3ccc(C(=O)NC4CCN(C)CC4)cc3OC)nc2N1C1CCCC1", "relative cell viability": "0.553 ± 0.031"}
{"smiles": "Cn1cnc2c(F)c(Nc3ccc(Br)cc3F)c(C(=O)NOCCO)cc21", "relative cell viability": "0.827 ± 0.097"}
{"smiles": "O=C1Nc2ccccc2/C1=C1/Nc2ccccc2C1=O", "note": "[Indirubin]", "relative cell viability": "0.75 ± 0.066"}
{"smiles": "O=C(NOCC1CC1)c1ccc(F)c(F)c1Nc1ccc(I)cc1Cl", "relative cell viability": "0.693 ± 0.2"}
{"smiles": "C=CC(=O)N1CCC[C@@H](n2nc(-c3ccc(Oc4ccccc4)cc3)c3c(N)ncnc32)C1", "relative cell viability": "0.933 ± 0.11"}
{"smiles": "O=C(NC1CCNCC1)c1n[nH]cc1NC(=O)c1c(Cl)cccc1Cl", "relative cell viability": "0.56 ± 0.18"}
{"smiles": "C[C@@H]1CN(CC(=O)Nc2ccc3c(c2)Cc2cccc(-c4cc(=O)cc(N5CCOCC5)o4)c2S3)C[C@H](C)O1", "relative cell viability": "0.46 ± 0.11"}
{"smiles": "CC(C)(C)c1cnc(CSc2cnc(NC(=O)C3CCNCC3)s2)o1", "relative cell viability": "0.573 ± 0.05"}
{"smiles": "O=C(O)c1ccc(N2C(=O)/C(=C\\c3ccc(-c4ccc([N+](=O)[O-])cc4)o3)C=C2c2ccccc2)cc1", "relative cell viability": "1.24 ± 0.092"}
{"smiles": "Cc1cc(Nc2cc(N3CCN(C)CC3)nc(Sc3ccc(NC(=O)C4CC4)cc3)n2)n[nH]1", "note": "[Tozasertib (VX-680, MK-0457)]", "relative cell viability": "0.71 ± 0.01"}
{"smiles": "Fc1cc(-c2cccc3ncc(-c4cnn(C5CCNCC5)c4)nc23)cc(F)c1CN1CCOCC1", "relative cell viability": "0.787 ± 0.058"}
{"smiles": "Oc1c(F)cc(-c2cnccc2-c2ccc(N3CCOCC3)cc2)cc1F", "relative cell viability": "0.757 ± 0.072"}
{"smiles": "CN(C)CCOc1ccc(-c2nc(-c3ccncc3)c(-c3ccc4c(c3)CC/C4=N\\O)[nH]2)cc1", "relative cell viability": "0.833 ± 0.1"}
{"smiles": "CC(C)[C@H](CO)Nc1nc(Nc2cccc(Cl)c2)c2ncn(C(C)C)c2n1", "note": "[Purvalanol A]", "relative cell viability": "0.65 ± 0.09"}
{"smiles": "N#C/C(=C(/N)Sc1ccc(N)cc1)c1ccccc1C(F)(F)F", "relative cell viability": "0.913 ± 0.038"}
{"smiles": "C#Cc1cccc(Nc2ncnc3cc(OCCOC)c(OCCO)cc23)c1", "relative cell viability": "0.597 ± 0.081"}
{"smiles": "CCCS(=O)(=O)Nc1ccc(F)c(C(=O)c2c[nH]c3ncc(-c4ccc(Cl)cc4)cc23)c1F", "note": "[Vemurafenib (PLX4032, RG7204)]", "relative cell viability": "0.323 ± 0.091"}
{"smiles": "CCn1c(-c2nonc2N)nc2c(C#CC(C)(C)O)ncc(OC[C@H]3CCCNC3)c21", "relative cell viability": "0.563 ± 0.18"}
{"smiles": "O=C(O)C(Cc1ccccc1[N+](=O)[O-])=NNc1nc(-c2ccc(Cl)c(Cl)c2)cs1", "note": "(mixture of isomers)", "relative cell viability": "1.27 ± 0.046"}
{"smiles": "COc1c(C)c(C(=O)c2ccc(N)c(C(=O)O)c2)n2ccccc12", "relative cell viability": "0.653 ± 0.14"}
{"smiles": "CN1CCN(c2ccc(Nc3cc(-c4cccc(-n5ccc6cc(C7CC7)cc(F)c6c5=O)c4CO)cn(C)c3=O)nc2)CC1", "relative cell viability": "0.763 ± 0.067"}
{"smiles": "COc1cc2c(c(OC)c1OC)-c1c(cc3c(c1OC)OCO3)CC(C)C(C)C2", "note": "(stereo not given) [Schisandrin B (Sch B)]", "relative cell viability": "1.01 ± 0.17"}
{"smiles": "Cc1[nH]nc2ccc(-c3cncc(OC[C@@H](N)Cc4ccccc4)c3)cc12", "relative cell viability": "0.59 ± 0.02"}
{"smiles": "CN(C)CCCn1cc(C2=C(c3c[nH]c4ccccc34)C(=O)NC2=O)c2ccccc21", "relative cell viability": "0.837 ± 0.045"}
